Screening results from PubChem BioAssay.
This is a sample that favours compounds with a hit; in the whole collection about 12% have one here.
WT yeast gro inh: growth inhibition of WT yeast, mitochondrial fusion screen; inhibition, % at 10 µM; 190,000 tested, 2.1% active; mitochondrial fusion phenotypic screen, WT strain; in the data active means inhibition above about 58%; tested in S. cerevisiae
L major viab: Leishmania major promastigote growth inhibition; Leishmania major promastigotes, resazurin fluorescence viability; inhibition, % at 10 µM; 200,000 tested, 9% active; AID 1063; in the data active means inhibition above about 50%;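 further: promastigotes grown with compound for 44 hours at 28 °C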
KCC2 mod: modulates chloride dependent transport by human KCC2; 190,000 tested, 2.2% active; B-score of Tl+ flux slope (higher = more flux/activation; lower = inhibition) at 10 µM; KCC2 cells, thallium flux FluoZin-2 fluorescence; Q9H2X9; AID 1456;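 active means thallium flux slope and its plate-corrected score both differing from the plate sample mean at a set confidence after two filtering rounds, in either direction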;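 further: slope of fluorescence scaled to starting intensity during 10 to 20 s after thallium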
Target sequence (Q9H2X9 whole entry, looked up): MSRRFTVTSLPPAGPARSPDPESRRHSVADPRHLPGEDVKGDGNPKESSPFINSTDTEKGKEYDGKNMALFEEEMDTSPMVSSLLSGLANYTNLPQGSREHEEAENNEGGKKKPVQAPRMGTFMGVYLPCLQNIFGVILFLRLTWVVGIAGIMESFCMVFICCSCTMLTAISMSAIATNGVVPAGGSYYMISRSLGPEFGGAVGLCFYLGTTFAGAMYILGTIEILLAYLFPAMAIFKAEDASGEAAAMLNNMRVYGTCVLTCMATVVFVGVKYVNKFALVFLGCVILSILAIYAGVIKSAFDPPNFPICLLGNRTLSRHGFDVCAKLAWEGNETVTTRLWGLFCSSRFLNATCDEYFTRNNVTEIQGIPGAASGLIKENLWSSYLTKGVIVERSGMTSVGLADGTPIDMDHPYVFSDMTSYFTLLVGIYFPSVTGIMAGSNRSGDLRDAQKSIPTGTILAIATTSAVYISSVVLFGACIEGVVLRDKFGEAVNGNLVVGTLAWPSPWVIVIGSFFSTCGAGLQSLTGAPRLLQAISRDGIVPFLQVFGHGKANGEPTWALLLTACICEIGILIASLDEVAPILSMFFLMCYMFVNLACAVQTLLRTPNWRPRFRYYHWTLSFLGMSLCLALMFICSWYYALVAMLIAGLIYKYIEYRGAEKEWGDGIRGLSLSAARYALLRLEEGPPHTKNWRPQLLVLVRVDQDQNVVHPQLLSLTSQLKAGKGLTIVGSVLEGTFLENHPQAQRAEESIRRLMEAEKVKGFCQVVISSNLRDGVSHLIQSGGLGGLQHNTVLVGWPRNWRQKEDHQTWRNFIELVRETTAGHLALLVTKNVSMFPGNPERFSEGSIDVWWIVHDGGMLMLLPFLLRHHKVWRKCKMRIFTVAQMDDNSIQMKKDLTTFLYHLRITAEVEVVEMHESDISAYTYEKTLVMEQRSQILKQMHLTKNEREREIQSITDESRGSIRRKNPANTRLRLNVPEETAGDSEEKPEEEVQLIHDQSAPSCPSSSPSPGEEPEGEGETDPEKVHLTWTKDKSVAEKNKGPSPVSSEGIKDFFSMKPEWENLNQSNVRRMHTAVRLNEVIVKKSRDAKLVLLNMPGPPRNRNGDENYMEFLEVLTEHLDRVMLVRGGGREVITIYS
Insulin prom up: MIN6 insulin promoter up-regulation | z-score at 5 µM | MIN6 insulin promoter-GFP reporter, high-content imaging; hits give high values | 190,000 tested, 0.3% active | AID 1625;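 active means z-score above 3 at 5 µM with at least 500 cells counted in the well; inconclusive means wells under 500 cells, flagged as cytotoxic or low count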
ROMK mod: human ROMK K+ channel modulation, primary screen. P48048. Tet-inducible ROMK, thallium flux fluorescence; actives lie on both sides. B-score at 10 µM. 130,000 tested, 2% active. AID 1918;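 active means signal ratio slope over the read window, or its plate-corrected B-score, at least 3 SD from the plate mean, either direction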;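 further: B-score of the F/F0 ratio slope over 7 to 12 s after thallium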
Insulin prom inh: TRM-6 insulin promoter activity inhibition; inhibition, % at 2 µM; TRM-6 cells (human fetal islet line), insulin promoter-eGFP reporter, imaging; reporter expression induced with tamoxifen; 130,000 tested, 0.9% active; AID 1273;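 active means inhibition above the mean plus 3 SD, with well images judged a real hit on visual review, cut at about 60% in these data, passing the limit was not always enough; inconclusive means inhibition over the cutoff but images rejected on review; inactive means inhibition not above the cutoff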
Starred values were filed as active, the others as inactive; u = inconclusive; x = not tested or not shown.

SMILES	WT yeast gro inh	L major viab	KCC2 mod	Insulin prom up	ROMK mod	Insulin prom inh
CC(C)C[C@@H](CN(N=O)[C@@H](Cc1ccccc1)CN(C)N=O)N(CCc1ccccc1)N=O	-5	-2	-0.42	-1.1	x	x
CN(C)CC1CCCCC1OC(=O)/C=C/c1ccc(Cl)cc1Cl (stereo not drawn)	25	31	-0.84	-0.32	x	36
Cc1ccc(Cn2cccc2C2=NC(C)CO2)cc1 (stereo not drawn)	-8	-3	0.55	0.66	0.86	16
CC(=NCCc1c(C)[nH]c2ccc(C)cc12)C1=C(O)CC(c2ccccc2)CC1=O (stereo not drawn)	15	98*	0.023	-0.36	0.56	-51
O=C(c1ccc2nc(N3CCCCC3)sc2c1)N1CCN(Cc2ccc3c(c2)OCO3)CC1	2	68*	0.72	x	x	20
CCOC(=O)c1[nH]c2cc(OC)c(OC)cc2c1NC(=O)CN(C)C1CCCCC1	19	61*	-0.81	-1.7	0.35	12
O=C(NCCc1ccc(Cl)cc1)/C(=C/c1cccnc1)NC(=O)c1ccccc1	6	59*	-0.12	x	-0.097	-5
CCCn1nnc(NC(=O)COc2ccc(C3CCCCC3)cc2)n1	-1	2	-1.3	-0.16	x	100*
O=C(O)c1ccccc1C(=O)Nc1ccc(Oc2cccc3ccccc23)cc1	-22	-6	-1.7	0.03	0.35	x
COc1cc(C(Nc2ccc3c(c2)OCO3)C(=O)NC2CCCCC2)cc(OC)c1OC (stereo not drawn)	-4	2	0.98	-3.8	x	16
C/C=C/c1ccc(OCCCCN2CC(C)CC(C)C2)c(OC)c1 (stereo not drawn)	17	8	0.32	-0.06	-1.2	x
COc1ccc(CNC(=O)c2cc(-c3cc(C)ccc3O)n[nH]2)cc1	x	x	2.2	0.73	x	x
C=CCCCCCCCCC(=O)Nc1c[nH]c(=O)[nH]c1=O	x	93*	0.66	x	x	-3
O=C(CSCc1ccc(Cl)c(Cl)c1)Nc1c[nH]c(=O)[nH]c1=O	0	-2	0.49	0.6	1.3	24
COc1ccc(-c2n[nH]c(C)c2-c2cnn(-c3ccccc3)c2)c(O)c1	6	-12	0.18	x	x	71
CSc1ccc(CN2CCN(C(=O)c3ccc([N+](=O)[O-])cc3)CC2)cc1	-1	69*	0.24	-0.95	-1.8	x
CCCCNC(=O)CN1C(=O)NC2NC(=O)NC21 (stereo not drawn)	-4	-6	-0.6	0.12	x	x
N#CC1=C(N)N(c2ccccc2)C(c2ccco2)C1(C#N)C#N (stereo not drawn)	25	2	0.76	0.27	x	-6
CCOc1ccc(S(=O)(=O)Nc2ccccc2C(=O)Nc2ccccc2N2CCOCC2)cc1	33	19	-0.16	-0.12	x	-169
O=C(CSc1nc2ccccc2c(=O)n1Cc1ccco1)NCc1ccccc1	x	-5	4*	x	-0.53	21
CC(C)=C1C2CCC1C1C(=O)N(c3nc(-c4ccccc4)c(C)s3)C(=O)C21 (stereo not drawn)	59*	-8	-0.12	0.15	x	x
Cc1ccn2c(NC3CCCCC3)c(C)nc2c1	-12	1	-0.34	3.9*	x	x
COc1ccc(NC(=O)N2CCCC(CNS(=O)(=O)c3cccs3)C2)c(C)c1 (stereo not drawn)	-22	-4	0.082	0.39	-0.0025	x
Cc1ccc(C(=O)Nc2ccccc2C(=O)NC(Cc2c[nH]c3ccccc23)C(=O)O)cc1 (stereo not drawn)	11	-6	x	x	0.15	8
Cc1ccc(C)c(CN2C(=O)c3ccccc3S(=O)c3ccc(C(=O)N4CCN(c5ccccn5)CC4)cc32)c1 (stereo not drawn)	21	35	-1.5	-0.57	-1.3	-18
SMILES	WT yeast gro inh	L major viab	KCC2 mod	Insulin prom up	ROMK mod	Insulin prom inh
CCOC(=O)c1ccc(N2C(=O)c3n[nH]c(-c4ccco4)c3C2c2ccc([N+](=O)[O-])cc2)cc1 (stereo not drawn)	28	98*	0.92	-0.53	0.13	26
O=C(NCC1CCCO1)c1cccnc1Nc1ccccc1F (stereo not drawn)	-4	2	-0.72	0.55	-0.46	x
CCOC(=O)N1CCN(CCC(=O)Nc2ccc(OC(F)(F)F)cc2)CC1	-8	92*	-0.11	-2.1	x	9
CCOC(=O)c1[nH]c(C)c(/C(O)=C2\C(=O)C(=O)N(CCCN(C)C)C2c2cccnc2)c1C (stereo not drawn)	13	-3	x	1.1	0.013	18
CC(C)(C)c1ccc(C(=O)CC(Sc2ccc(Cl)cc2)C(=O)O)cc1 (stereo not drawn)	-9	78*	-1.3	1.3	-0.64	x
O=C(Nc1ccc(N2CCOCC2)cc1)NC1CCCCC1	-3	-5	x	0.6	-0.17	x
CNCCCCOc1ccccc1Cc1ccccc1	26	x	1.1	-0.35	x	x
Fc1ccc(NC(=S)N2CCn3cccc3C2c2cccnc2)cc1 (stereo not drawn)	-6	91*	0.15	-1.4	-0.62	-19
CCCCn1c(NCCN(C)C)nc2c1c(=O)[nH]c(=O)n2C	-14	7	x	-0.26	-0.011	29
S=c1[nH]nc(-c2ccccn2)n1/N=C/c1cccc2ccccc12	-10	50*	4.4	-0.09	-0.79	7
CCOC(=O)Cn1c(=O)oc2cc(S(=O)(=O)Nc3c(C)cc(C)cc3C)ccc21	5	3	1.6	-0.64	x	x
COc1ccc(N(CC(=O)NCc2cccs2)S(=O)(=O)c2c(C)nn(C)c2C)cc1	0	-1	0.99	0.29	x	x
O=C(NCCN1CCOCC1)c1ccc(NC(=O)C2COc3ccccc3O2)cc1 (stereo not drawn)	0	-5	0.75	-0.42	-0.8	-38
O=C(NC1CCS(=O)(=O)C1)c1ccc(-c2ccc(Br)cc2)o1 (stereo not drawn)	82*	18	-0.028	1.1	x	x
O=[N+]([O-])c1ccccc1/C=C/CN1CCCCC1	-10	75*	0.42	0.14	1.4	x
CNCCCCOc1ccc(C(C)(C)C)cc1Cl	25	98*	0.29	-0.59	-0.23	x
COc1ccc(S(=O)(=O)Nc2ccccc2)cc1OC	16	-1	-0.06	-0.47	x	22
COc1ccc(-c2nc(C)c(C(C)=O)n2O)cc1OC	8	13	0.96	0.3	x	67
CN1CCN(Cc2cccc(Oc3ccc(Cl)cc3)c2)CC1	10	100*	0.51	0.42	-1.2	13
O=C(CC1Sc2ncnn2C1=O)Nc1ccccc1 (stereo not drawn)	-9	100*	x	x	-0.029	43
CCOc1ccc(-n2ccnc2SCC(=O)Nc2nnc(CC)s2)cc1	13	-9	-0.02	-0.58	x	82*
CCOc1ccc(NC(=S)N(Cc2ccc(N(C)C)cc2)Cc2ccco2)cc1	59*	17	-1.9	x	x	-14
NC(=O)c1ccc(NC(=O)COC(=O)/C=C/c2cn(-c3ccccc3)nc2-c2cccnc2)cc1	5	51*	0.077	0.8	0.0091	0
Cn1c(=O)c2c(SCc3ccccc3)nc(C3CC3)nc2n(C)c1=O	x	x	-0.85	-0.88	x	x
O=C(NC1(C(F)(F)F)NC(=O)N(c2ccccc2)C1=O)c1cccs1 (stereo not drawn)	-11	57*	-0.23	-0.16	0.53	-48
